Data from PubChem BioAssay AID588496 (NMMLSC, 2011).
This is one part of the list. Active and inactive are the calls of the source.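 How the source made its calls: active means compounds that dim the fluorescent label, raw bead signal shifting by over 33 units between lowest and highest dose; inactive means the rest.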

Assay: bead-bound aptamer signal quenching artefacts – biochemical, powder set 1, flow cytometry, artefact control for GRK2 aptamer binding project, dose response (AID 588496)
Details: Bead-bound FAM RNA aptamer fluorescence quenching; MCF span: fluorescence change max-min concentration, stronger effect = higher value; fluorescence ratio to DMSO: at 11.1 µM, stronger effect = lower value

| Structure (SMILES) | MCF span | fluorescence ratio to DMSO |
| --- | --- | --- |
| O=C(CCS(=O)(=O)c1ccc(Br)cc1)NCCc1ccc(Cl)cc1 | 3.2 | 99% (inactive) |
| COc1ccc(Cl)cc1NC(=O)CCS(=O)(=O)c1ccc(Br)cc1 | -1.1 | 98% (inactive) |
